According to PubChem BioAssay (NCI):
Several values for one entry are separate records, joined by “and”; a condition that tells them apart may be missing. Equal values may be shown once. Compounds without any hit were thinned out: in the full panel of roughly 79,000, 15% have a hit. A structure can be active in one record and inactive in another. Activity calls are given as the source filed them. Rule as the data show it: active = growth inhibition above about 70%; inactive = the rest.

Assays:
[1] = NCI Yeast Anticancer Drug Screen. Data for the rad50 strain (AID 155);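 also: 0% = growth of vehicle-only cultures of the same strain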; settings: S. cerevisiae rad50 strain growth inhibition, stronger effect = higher value; at 50.0 µM unless noted
Method in brief: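 Relative growth inhibition (compound vs vehicle) was measured in yeast with a defined repair-gene alteration.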

[2] = NCI Yeast Anticancer Drug Screen. Data for the mec2-1 strain (AID 157); settings: S. cerevisiae mec2-1 strain, stronger effect = higher value; at 50.0 µM unless noted
Method in brief: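 Test agents were screened against the mec2-1 yeast strain, with defined DNA repair or cell cycle alteration. Growth was scored as inhibition against vehicle-only controls.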

[3] = NCI Yeast Anticancer Drug Screen. Data for the sgs1 mgt1 strain (AID 161);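 also: 0% = growth of cultures given vehicle only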; settings: S. cerevisiae sgs1 mgt1 strain, stronger effect = higher value; at 50.0 µM unless noted
Method in brief: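 Read-out: growth inhibition vs vehicle controls. Cells: mutant yeast strain deficient in DNA damage repair.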

[4] = NCI Yeast Anticancer Drug Screen. Data for the cln2 rad14 strain (AID 165);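 also: 0% = growth equal to vehicle treated cultures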; settings: S. cerevisiae cln2 rad14 strain, stronger effect = higher value; at 50.0 µM unless noted
Method in brief: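 Growth of compound-exposed yeast (cln2 rad14 genotype) measured and expressed as inhibition relative to vehicle.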

[5] = NCI Yeast Anticancer Drug Screen. Data for the bub3 strain (AID 167); settings: S. cerevisiae bub3 mutant strain, stronger effect = higher value; at 50.0 µM unless noted
Method in brief: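 Screening used yeast with an engineered genetic alteration affecting cell cycle control. Compound-exposed cultures were compared with vehicle cultures, and reduced growth was taken as inhibition.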

[6] = NCI Yeast Anticancer Drug Screen. Data for the mlh1 rad18 strain (AID 175); settings: S. cerevisiae mlh1 rad18 strain growth inhibition, stronger effect = higher value; at 50.0 µM unless noted
Method in brief: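 In this whole-cell yeast screen, a strain with altered DNA damage repair is challenged with compound, and its growth is measured against matched vehicle-treated controls.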

Measured: growth inhibition

CC1CN=C(N(C(=O)Nc2ccccc2)C2CCCCC2)S1 (stereo unspecified)
inactive: [1] -43.1% | [2] -8.9% | [3] -60.1% | [4] 5.35% | [5] -4.3% | [6] -20%

COC(=O)C1CCCCCCCCCCC12SCCCS2 (stereo unspecified)
inactive: [1] -32.5% | [2] -11.4% | [3] -17.5% | [4] 16.2% | [5] -5.7% | [6] -30%

COc1cc(CC2(C#N)c3ccccc3C=CN2C(=O)c2ccccc2)c(Oc2cc(CC3(C#N)c4ccccc4C=CN3C(=O)c3ccccc3)ccc2OC)cc1OC (stereo unspecified)
inactive: [1] 4.65% | [2] 8.85% | [3] 15.3% | [4] -5.6% | [5] 3.85% | [6] 32.9%

Cc1cc(N(CCCCl)CCCCl)ccc1C=Nc1cc(Cl)c(O)c(Cl)c1
active: [1] 71.8% | [3] 84.8%
inactive: [2] 6.15% | [4] -13.9% | [5] 53% | [6] 57.2%

C#CCOc1ccc(C)cc1
inactive: [1] -0.55% | [2] 5.35% | [3] -7.05% | [4] 9.25% | [5] 2.55% | [6] -10.1%

O=C1CCc2nc(-c3ccccc3)ncc21
inactive: [1] 9.25% | [2] 0% | [3] 1.95% | [4] -5.55% | [5] -2.2% | [6] -0.8%

CCS(=O)(=O)C(CCCl)S(=O)(=O)CC
inactive: [1] 2.45% | [2] 0.9% | [3] 16.4% | [4] 8.55% | [5] 17.4% | [6] 13.9%

CCOC(=O)C(C)NC(=O)C(C)NC(=O)C(C)NC(=O)C(C)NC(=O)C(C)NC(=O)OCc1ccccc1 (stereo unspecified)
inactive: [3] 7.15% | [4] -0.35% | [5] 15.7% | [6] -46.8%
active: [1] 87.1% | [2] 85.8%

c1cnc2c(c1)Oc1nc3ccccc3nc1S2
inactive: [1] 2.25% | [2] 6% | [3] 3.9% | [4] 35.9% | [5] 8.9% | [6] 23.1%

c1ccc2c(c1)ccc1c[n+]3ccccc3cc12
inactive: [1] 26.6% | [2] 23.1% | [3] 22.2% | [4] 44.5% | [5] 9.25% | [6] 61.9%

CC1OCC(O)C(C(O)C(=O)CN(Cc2ccccc2)Cc2ccccc2)O1 (stereo unspecified)
inactive: [1] 10.2% | [2] 15.6% | [3] 8.65% | [4] 8.55% | [5] 5.75% | [6] 9.55%

O=C(c1ccccc1)c1ccc2ccccc2c1
inactive: [1] 24.8% | [2] 13% | [3] 0.65% | [4] -13.2% | [5] 14.9% | [6] 28.3%

CCOC(=O)c1c(C)nc(C)c(C(=O)OCC)c1-c1ccc(N(C)C)cc1
84% (active) and -1.3% (inactive): [3]
inactive: [1] 3.7% and -7.5% | [2] 1.75% and 1.25% | [4] -4.4% and -6.05% | [5] 1.8% and -14.7% | [6] 4.05% and 5.25%

CCOC(=O)C1=C(O)C[C@]2(O)C3CC=C(C)[C@@H]4CCO[C@](OC)(C[C@H]2C1)[C@]34C(=O)OC (stereo partly specified)
inactive: [1] 1% | [2] 12.8% | [3] 8.35% | [4] 1% | [5] -1.1% | [6] 13.1%

CCN(CC)c1cc(C)c2cc(Cc3ccccc3)ccc2n1
inactive: [1] 35.2% | [2] 32.8% | [3] 23.9% | [4] 31.8% | [5] 65.1% | [6] 14.5%

C[N+]12CCCCC1C(CN1C(=O)c3ccccc3C1=O)CCC2 (stereo unspecified)
inactive: [1] 0.65% | [2] -6.05% | [3] 35.7% | [4] 10.9% | [5] 28.8% | [6] -40%

CC(C)C(C(N)=O)(C(=O)O)C(C)C
inactive: [1] -4.25% | [2] 4.05% | [3] 4.6% | [4] 5.2% | [5] -5.5% | [6] 6.85%

CC1=C2CC3=C(C)C(=O)O[C@H]3C[C@@H](C)[C@@H]2CC1
inactive: [1] 15.2% | [2] 9.9% | [3] 26% | [4] 1.15% | [5] 33.8% | [6] 2.45%

CCCCCCC1OC(C)C(C)O1 (stereo unspecified)
inactive: [1] 30.8% | [2] 13.7% | [3] 23.9% | [4] -5.15% | [5] -3.95% | [6] 15.4%

CNC(=O)NCCCCC(NC(=O)OCc1ccccc1)C(=O)OCc1ccccc1 (stereo unspecified)
inactive: [1] 3.15% | [2] -14% | [3] -37.2% | [4] -3.5% | [5] 1.15% | [6] -24.1%

CC(=O)C12C[C@](C#N)(N3CCCCCC3)C1C=Cc1ccccc12 (stereo partly specified)
inactive: [1] -56% | [2] -29.6% | [3] -46.1% | [4] -51.5% | [5] -21.5% | [6] -56.4%

C/C(=N\NC(N)=O)C1(O)CCCCC1
inactive: [1] -15.3% | [2] -26.7% | [3] -17.3% | [4] 4.45% | [5] -19.1% | [6] -11%

O=C(Nc1ccccc1C(F)(F)F)C(c1ccccc1)c1ccccc1
inactive: [1] 19.5% | [2] 12.2% | [3] 8.15% | [4] 9.55% | [5] 10.8% | [6] 3.35%

CC(=O)Oc1ccc2c(c1)[nH]c1c3ccc(OC(C)=O)cc3oc(=O)c21
inactive: [1] -21.4% | [2] -26.9% | [3] -8.05% | [4] 5.8% | [5] -2.85% | [6] -13.7%

Cc1cc(C)c(F)c(C)c1F
inactive: [1] -7.95% | [2] -4.6% | [3] -5.45% | [4] -15.8% | [5] 5.9% | [6] -2.3%

CCCCCCCCCCCC(=O)CCCCCCCCCCCC(=O)OC
inactive: [1] 2.15% | [2] 15.4% | [3] 17.1% | [4] 14.2% | [5] 45% | [6] -2.35%

CN(C)C(Cc1cnc[nH]1)C(=O)N1CCCC1C(N)=O (stereo unspecified)
inactive: [1] -22.4% | [2] -45.8% | [3] -9.65% | [4] -0.8% | [5] -20.8% | [6] 5.85%

Clc1cccc(C2SCc3nc4ccccc4n32)c1 (stereo unspecified)
inactive: [1] 17% | [2] -3.95% | [3] 46.1% | [4] 15.3% | [5] 5.9% | [6] 32.1%

N#Cc1ccc(/C=C(/C(=O)c2ccccc2)c2ccccc2)cc1
inactive: [1] 7.35% | [2] -31.9% | [3] 0.2% | [4] 6.85% | [5] -23.8% | [6] -3.35%

COc1ccc(N(C(=O)NCCO)c2ccccc2)cc1
inactive: [1] -3.75% | [2] -15.8% | [3] 14.9% | [4] 14.6% | [5] -2.3% | [6] 26.7%

N#C/C(=C\c1ccccc1)c1cccc(F)c1
inactive: [1] 28.9% | [2] 24.6% | [3] 18.2% | [4] -4.05% | [5] 15.7% | [6] 11.4%

COC(=O)C1(CC(=O)c2c(C)[nH]c3ccccc23)NC(=S)NC(=O)C1C#N (stereo unspecified)
inactive: [1] -6.35% | [2] 14.7% | [3] -21.1% | [4] -5.15% | [5] -11.1% | [6] 26.4%

CN(C)N=Nc1ccc(/C=C/C(=O)O)cc1
inactive: [1] 15.2% | [2] 4.8% | [3] 11.4% | [4] 1.65% | [5] 8.55% | [6] -4.95%

C#CCOC(=O)Nc1ccccc1
inactive: [1] 21.6% and 1.85% | [2] 12.7% and -1.2% | [3] -8.7% and -8.65% | [4] -72.2% and -54.2% | [5] -1.1% and -10.6% | [6] 5.55% and -0.8%

COc1ccc(CC(C)NN)cc1 (stereo unspecified)
active: [1] 93% | [4] 95.7% | [5] 99.2% | [6] 98.5%
inactive: [2] 56.7% | [3] 50.2%

O=C1c2ccccc2-c2c1c1ccccc1c(=O)n2-c1ccccc1
inactive: [1] -1.7% | [2] -26.1% | [3] 6% | [4] -5.85% | [5] -13.6% | [6] -51.6%
